Results on 40 sequences are retold here after the supplement of paper PMC10338343.

± gives the standard deviation.

In the assay the test system is MILI (PIWIL2) piRISC loaded with piRNA #1 (26 nt). In words: pre-steady-state target cleavage rate (min^-1); guide: piRNA #1 5'p-UGAGGUAGUAGGUUGUAUAGUAUCCA; MIWI and MILI are mouse PIWI proteins and EfPiwi is from a freshwater sponge; tags in brackets are library labels; higher = faster piRNA-guided slicing of the target. The settings on record: auxiliary factor: 500 nM mouse GTSF1. The gist of the method: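 The method was Cleave-'n-Seq, in which uncleaved targets from a transcribed, DNA-blocked target RNA library were sequenced after exposure to active affinity-purified piRISC carrying one synthetic guide, with or without GTSF1 partner protein. Reactions contained 0.1 nM library, 1 nM piRISC and, where present, 500 nM GTSF1 in HEPES–potassium acetate buffer at 33 °C for 0–8 or 0–960 min. Reads were normalised to depth and to weakly complementary targets, three trials were pooled, and k3 was capped at 0.0001 min^-1. The pre-steady-state cleavage rate came from a burst-and-steady-state fit.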
With GGAGACCUAAGUAUACAACCUUCUACCUCA, the “pre-steady-state target cleavage rate” value is 0.00652 ± 0.0032.
The result for GGAGAGGAUAGUAUACAACCUAGUACCUCA reads 0.0263 ± 0.008; that for GGAGACCUAUGUAUACAACCUACUUCCACA, 0.0135 ± 0.0034.
For GGAGAGGAUACUAUACAACCUACUAGCCUCA the value was 0.123 ± 0.02.
The result for GGAGACCUAUGUAUACAACCUACUACCUAA reads 0.0593 ± 0.0072; that for GGAGACCUUACUAUACACCUACUACCUCA, 0.00774 ± 0.0034.
For GGAGACCUAUGUUUACAACGUACUACCUCA, the “pre-steady-state target cleavage rate” value amounted to 0.00618 ± 0.0026.
The result for GGAGACCUAUGAUUACAACCUACUACCACA reads 0.00372 ± 0.0023; that for GGAGACCUAUGUAUACAACCUACUACCCUCA, 0.0911 ± 0.011; that for GGAGACCUAUGAAUACAACCUACUACCACA, 0.00626 ± 0.0028.
GGAGUGGAUACUAUUGAACCUACUACCUCA: the “pre-steady-state target cleavage rate” value was 0.0784 ± 0.0078.
For GGAGACCUAUGAUAUGUACCUACUACCCUCA, the “pre-steady-state target cleavage rate” value was less than 0.0001.
For GGAGACCUAACUAUACUAGCUACUACCUCA the value was 0.12 ± 0.015; for GGAGACCUAUGAUAUCAAGGAACUACCUCA, less than 0.0001.
The result for GGAGACCUAUGAUAUGUAGGAACUACCUCA reads less than 0.0001; that for “GGAGACCUAUGUAUACAUGGAUGAUGGAGA [g14:g19:cont:t1A]”, less than 0.0001.
For GGAGUGGAUACAAUUCAACCUACUACCUCA the value was 0.178 ± 0.0092; for GGAGACCUAUCUAUACAUCCUACUAGCUCA, 0.125 ± 0.019; for GGAGACCUAUGAUAUGAACCUACAACCACA, less than 0.0001.
As for GGAGACCUAUCUUAUCAACCUACUACCUCA, the “pre-steady-state target cleavage rate” value was 0.0106 ± 0.0025.
Turning to GGAGACCUAUGUAUACAUGCUACUACCUCA, the “pre-steady-state target cleavage rate” value stood at 0.0469 ± 0.007.
Consider GGAGUGGAUUCUAUACAACCUACUUCCUCA, for which the “pre-steady-state target cleavage rate” value was 0.00383 ± 0.0021.
The result for GGAGACCUAUGUAAUCAACCUACUACCUCA reads 0.00445 ± 0.003; that for GGAGACCUAUCUAUUCAACCUACUACCACA, 0.144 ± 0.022.
For GGAGACCUUACUAUUCAAGCUACUACCUCA the value was 0.235 ± 0.013; for GGAGACCUAACUAAACAACCUACAACCUCA, 0.131 ± 0.029; for GGAGACCUAUGAUAUGUUCCUACGUACCUCA, less than 0.0001.
For GGAGACCUAUGAUUACAUCCUACUUCCUCA the value was 0.00764 ± 0.0027; for GGAGUGGAUACUAUUCAACCUACUUCCUCA, 0.00253 ± 0.002.
For GGAGACCAUACUAUACAAGGUACUACCUCA, the “pre-steady-state target cleavage rate” value was determined as 0.0713 ± 0.0087.
Regarding GGAGAGGAUUCUAUUCAACCUACUACCUCA, the “pre-steady-state target cleavage rate” value stood at 0.174 ± 0.013.
For the sequence GGAGACCUAAGUAUACAACCUACAACCUCA, the “pre-steady-state target cleavage rate” value is 0.0483 ± 0.0084.
As to GGAGACCUAUGAAAACAACCUACAACCUCA, the “pre-steady-state target cleavage rate” value worked out at 0.00529 ± 0.0026.
For GGAGACCUUACUAAACUACCUACUACCUCA the value was 0.104 ± 0.013.
For GGAGACCAUUCUAUUCAACCUACUACCUCA the value was 0.102 ± 0.012.
For GGAGACCUUACUAUACUACCUACUACGUCA, the “pre-steady-state target cleavage rate” value is 0.0704 ± 0.01.
The result for GGAGACCUAUGAUAUCAAGCUACUACCUGA reads 0.00472 ± 0.003; that for GGAGACCUAUGAAUACAAGCUACUACGUCA, 0.0102 ± 0.003; that for GGAGACCUAUGAUUACAACCUACUUCCUCA, 0.00303 ± 0.0022.
For GGAGACGUUACUAUACAACCUACUAGCUCA the value was 0.0954 ± 0.016.
